Assay results reported in article PMC5540273 (PLoS ONE, 2017).

Columns and labels:
Settings in all cases: concentration: 1 μM, replicates: in singlicate; n = 1
CDK4-cyclinD1 = tested on: CDK4-cyclinD1
CDK4-cyclinD3 = tested on: CDK4-cyclinD3
CDK4 = tested on: CDK4
CDK5 = tested on: CDK5
CDK7 = tested on: CDK7
CDK8 = tested on: CDK8
CDK9 = tested on: CDK9
CDKL1 = tested on: CDKL1
CDKL2 = tested on: CDKL2
CDKL3 = tested on: CDKL3
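Further: KINOMEscan kinase panel screen.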

| SMILES | %Inh (CDK4-cyclinD1) [%] | %Inh (CDK4-cyclinD3) [%] | %Inh (CDK4) [%] | %Inh (CDK5) [%] | %Inh (CDK7) [%] | %Inh (CDK8) [%] | %Inh (CDK9) [%] | %Inh (CDKL1) [%] | %Inh (CDKL2) [%] | %Inh (CDKL3) [%] |
| --- | --- | --- | --- | --- | --- | --- | --- | --- | --- | --- |
| COc1cccc(NC(=O)Nc2ccc(C)c(-c3ccc(C(=O)Nc4ccncc4)cc3)c2)c1 [GSK1398474] | 0 | 0 | 37 | 0 | 0 | 0 | 0 | 51 | 18 | 0 |
| O=c1cc(N2CCOCC2)nc2n(Cc3cccc(Cl)c3Cl)c3ccccc3n12 [GSK2299009] | 0 | 0 | 31 | 16 | 0 | 0 | 6 | 15 | 14 | 0 |
| Cc1ccc(-c2nc(Nc3ccncc3)c3ccccc3n2)s1 [GSK189015] | 0 | 0 | 0 | 100 | 0 | 3 | 5 | 0 | 0 | 0 |
| CNc1cc(-c2ccc3c(N)n[nH]c3c2)nc(N)n1 [GSK2224810] | 3 | 0 | 18 | 0 | 2 | 26 | 0 | 17 | 0 | 0 |
| COc1ccc(CSc2nnc(-c3ccc4ncsc4c3)o2)cc1C(F)(F)F | 0 | 0 | 0 | 2 | 0 | 15 | 0 | 0 | 0 | 0 |
